# Test results reported in PubChem BioAssay (NCI).
# This is part of a sample that, as a whole, favours compounds with a hit. Of some 83,000 tested, about 20% had one in any assay.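 Percent growth is the endpoint: 0 to 100 indicates growth inhibition (40 means 60% inhibition), 0 means no net growth, and negative values indicate cell death.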 A number with no mark means an inactive call. Activity calls are given as the source filed them. Rule for the calls: active = growth percent below 10; inactive = the rest.
# System: MDA-MB-468 breast
# Experiment: NCI-60 one-dose screen, 48 h (100 = growth as untreated, 0 = no growth, -100 = all killed)
# Settings: 10 µM unless noted
row,Compound,growth
1,Cc1cc(C(O)(c2ccc(Nc3ccccc3)cc2)c2ccc(Nc3ccc(S(=O)(=O)O)cc3)cc2)ccc1N (configuration not stated),-71.3% (active)
2,O=C(N=Nc1c(O)[nH]c2ccc(F)cc12)c1cc2ccccc2[nH]1,124%
3,C=CCn1c(SCC(=O)Nc2ccc(C(=O)/C=C/c3ccc(Cl)cc3)cc2)nnc1-c1ccccc1,101%
4,COc1ccc(Cl)cc1NC(=O)c1cc2c([nH]1)-c1nc(NC(=O)C(C)C)sc1CC2,112%
5,COc1ccc(/C=C2\N=C3Sc4cc(Cl)ccc4C(=O)N3C2=O)cc1,113%
6,Cc1ccc2[nH]c(=S)[nH]c(=O)c2c1,102%
7,Fc1c[c-]c(-c2ccccn2)c(F)c1.Fc1c[c-]c(-c2ccccn2)c(F)c1.[Cl][Pt+].[Cl][Pt+].c1ccc([PH+](C[PH+](c2ccccc2)c2ccccc2)c2ccccc2)cc1,-2.28% (active)
8,Cc1cc(C(O)CN(C)C)cc2c1ccc1cc(C(C)C)ccc12 (configuration not stated),-88.6% (active)
9,O=C(CCCCC(=O)Nc1ccc2c(c1)/C(=C/c1ccc[nH]1)C(=O)N2)NO,49%
10,CCC(C)[C@H]1OC(=O)[C@H](C(C)C)N(C)C(=O)[C@@H](C(C)C)OC(=O)[C@H](C(C)C)N(C)C(=O)[C@@H](C(C)CC)OC(=O)[C@H](C(C)C)N(C)C1=O (some centres not stated),-0.281% (active)
11,COc1ccc(-c2nnc(SCC(=O)Nc3ccc(C(=O)/C=C/c4ccc(Cl)cc4)cc3)o2)cc1OC,99.4%
12,NC(=O)c1c(NC(=O)c2cccc(C(F)(F)F)c2)sc2c1CCC(=O)C2,-38.1% (active)
